Drawing on PubChem BioAssay (NCI), this text covers growth for 40 compounds.

Values joined by “and” are separate entries in the source; they are usually repeats but may differ in a detail not shown here. Identical values can stand only once. The panel holds about 83,000 compounds, 20% with a hit somewhere; the sample as a whole holds those more often.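 Testing used 96-well plates and a 48-hour single-concentration exposure. Example: -40 means 40% of the starting cells died.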 Unmarked numbers belong to inactive results. Active and inactive are the calls of the source. Rule for the calls: active = growth percent below 10; inactive = the rest.

The assay has as its system MDA-MB-468 breast. Kind of assay: NCI-60 one-dose screen, 48 h (100 = growth as untreated, 0 = no growth, -100 = all killed). To be noted: 10 µM unless noted.
Take `O=S(=O)(NCCCNc1nccc(-c2c(-c3ccc(F)cc3)nc3sccn23)n1)c1ccc2ccccc2c1`: the growth was 51.8%. As for `O=C(O)c1cn(C2CC2)c2cc(N3CCN(C(=O)N(c4ccccc4)c4nc(-c5ccccc5)cs4)CC3)c(F)cc2c1=O`, the figure is -0.856% (active).

As for `COc1ccc(N=Nc2ccc(O)c(=O)cc2)cc1`, the growth is -31.9% (active). Consider `CCC(=C(c1ccc(OCCN(C)C)cc1)c1ccc(OCCN(C)C)cc1)c1ccc(Cl)cc1`, for which the growth is -82.8% (active). In the case of `N#Cc1ccc(Oc2ccc3ccc(=O)oc3c2)cc1`, the growth is 93.4%. As for `O=C(c1ccccc1)c1ccc(Cl)c([N+](=O)[O-])c1`, the figure is 77.7%. The value for `C#C[C@]1(O)CC[C@H]2[C@@H]3CC=C4c5nc(N)sc5CC[C@]4(C)[C@H]3CC[C@@]21C` was 34%; that for `C=CCSSC1N=CNc2nc[nH]c21` (stereo not given) was 5.55% (active); that for `CO[C@H]1CC(=O)n2c3ccccc3c3c4c(c5c6ccccc6n1c5c32)C(=O)NC4=O` was 34.2%. The value for `O=C(O)CCC(NC(=O)OCc1ccccc1)C(=O)O` (stereo not given) was 101%; that for `COc1cc2c(cc1-c1c(C)noc1C)ncc1nc(C3CCOCC3)n(C3CCC(OC(F)F)CC3)c12` (stereo not given) was 40.9%. Regarding `N/C(=N\N=C\c1ccc2c(c1)OCO2)N/N=C\c1ccc2c(c1)OCO2`, the growth is 98.9%. The value for `C#CCN(CCCOc1ccc(Cl)cc1Cl)CCCSC(=O)CCCCCN1/C(=C\C=C2/CCCC(/C=C/C3=[N+](CCCCCC(=O)[O-])c4ccccc4C3(C)C)=C2Cl)C(C)(C)c2ccccc21` was 12.8%; that for `C[C@@H](Oc1cc(C(=O)Nc2ccc(C(=O)N3CCN(C)CC3)cc2)nnc1N)c1c(Cl)ccc(F)c1Cl` was 62.3%; that for `Cn1cc2c(c1)-c1nc(Nc3ccccc3)ncc1CC2` was 47.6%. The value for `O=[N+]([O-])c1ccc(Oc2ccccc2)cc1` was 103% and 113%; that for `CCCCCCCC/C=C\CCCCCCCC(=O)Oc1cccc2cccnc12` was 121%; that for `Cc1nn(-c2ccc(Cl)cc2)c(=O)n1CCOc1ccccc1Cl` was 105%. The value for `COCCn1c(Nc2ccc(C(=O)NO)cc2)nc2ccccc21` was 63.7%. On to `Cc1cc(O)c(C(C)C)cc1Cl`, for which the growth was 114%. Consider `CC1=C(C)C[C@]2(C(=O)O[C@H]3CCCC[C@@H]32)[S@](=O)C1`, for which the growth is 114%. As for `O=C1C=CC2=C3c4cc(O)c(O)cc4CC3(O)COC2=C1O` (stereo not given), the figure is 102%. Consider `N#Cc1c(-c2ccc(Cl)cc2)nc2c(c(-c3ccccc3)nn2-c2ccccc2)c1-c1ccc(O)cc1`, for which the growth was 31.2%. For `O=C(CSc1nc(-c2ccccc2)cc(=O)[nH]1)Nc1nc(-c2ccccc2)cs1`, the growth is 96.6%. Regarding `O=c1cc(-c2ccc(OCc3ccccc3)cc2)oc2c(I)c(OCc3ccccc3)cc(OCc3ccccc3)c12`, the growth was 102%. As for `COc1ccc(-n2nnc(C(=O)O)c2-c2cc(OC)c(OC)c(OC)c2)cc1`, the figure is 102%.

On to `O=S(=O)(NCCNc1nccc(-n2cnc3ccccc32)n1)c1ccc(Br)cc1`, for which the growth is 84%. `CCn1c(O)c(/C=N/NC(=O)C(C)c2ccc(CC(C)C)cc2)sc1=S` (stereo not given): the growth is 6.34% (active). On to `CCOC(=O)c1c(C)nc2c(c1N)/C(=C/c1cc(OC)c(OC)c(OC)c1)C(=O)N2c1ccc(OC)cc1`, for which the growth was 56%. For `COC12C=C/C(=C(/C(=O)OCc3ccncc3)C(=O)CCCCCCCCC3(OC)C=C/C(=C(/C(=O)OCc4ccncc4)C(=O)CCCCCCCC1)O3)O2`, the growth was -39% (active). Regarding `COc1ccc(-c2nnc(COc3ccc(NC(=O)Nc4cccc(C(F)(F)F)c4)cc3F)o2)cc1`, the growth was 46.1%.

Turning to `O=C1c2ccc3c4c5ccc(c24)C(=O)N1CCCOCCCCOCCCNCc1ccc(cc1)CNCCCOCCCCOCCCN(C3=O)C5=O`, the growth was -81.4% (active).

`N=C(N)c1ccc(OCCSCCOc2ccc(C(=N)N)cc2)cc1`: the growth is 40.1%.

As to `CC1=NCC2NC(=O)NC(C)=C12` (stereo not given), the growth is 92.3%. As for `CCCCCCCCCCCCCCCCN(C(C)c1ccccc1)S(=O)(=O)c1ccc(OC)c(N)c1` (stereo not given), the figure is 119%; as for `C=C1CC[C@@H]2C(C)(C)[C@@H](O)CC[C@@]2(C)[C@@H]1COc1ccc2ccc(=O)oc2c1`, 53.1%.

As for `COC(=O)/C=C1/SC(=Nc2ccc([N+](=O)[O-])cc2)N(CCc2c[nH]c3ccccc23)C1=O`, the growth was 86%. The value for `COc1ccc(C(=O)/C=C/c2cccnc2Nc2cc(OC)c(OC)c(OC)c2)cc1` was 9.95% (active); that for `CC1(C)OCC2OC3(C(=O)O)OC(C)(C)OC3C2O1` (stereo not given) was 98.5%. For the compound `Cc1[nH]nc2ccc3nc(-c4ccc5[nH]ncc5c4)c4c(c3c12)CCCC4`, the growth is -6.72% (active).
